Compound activity as filed in PubChem.
BAZ2B inh: inhibitors of human BAZ2B bromodomain. AlphaScreen BAZ2B-H3K14Ac peptide displacement. 360,000 compounds, 4.4% hits. Q9UIF8. Potency, µM (titrated, usually from 114 µM), without a hit: top-dose activity change, negative = inhibition, actives largely listed as inhibitors; further: potency means the concentration at half of the fitted maximal effect; on the % scale 0 is the no-effect control and ±100 the full control effect; nearly all actives have a fitted effect of over 60% in size
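Complex of BAZ2B and biotin-H3K14Ac (50 nM apiece) forms over 30 min at RT, then faces library compounds up to 110 uM for another 30 min; AlphaScreen beads added, 20 min dark incubation, luminescence read.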
PI5P4Ka inh: blocks human PI5P4K alpha kinase activity | PI5P4Kalpha enzyme, ADP-Glo luminescence, 60 min; stronger effect = lower value | max response, % | AID 652105 | P48426 | 330,000 compounds, 1.2% hits; active means max response of -50% or lower; inconclusive means between -30% and -50%; inactive means -30% or higher; further: value at the top dose of about 77 µM; on the % scale 0 is the no-effect control and ±100 the full control effect
Target sequence (P48426 whole entry, looked up): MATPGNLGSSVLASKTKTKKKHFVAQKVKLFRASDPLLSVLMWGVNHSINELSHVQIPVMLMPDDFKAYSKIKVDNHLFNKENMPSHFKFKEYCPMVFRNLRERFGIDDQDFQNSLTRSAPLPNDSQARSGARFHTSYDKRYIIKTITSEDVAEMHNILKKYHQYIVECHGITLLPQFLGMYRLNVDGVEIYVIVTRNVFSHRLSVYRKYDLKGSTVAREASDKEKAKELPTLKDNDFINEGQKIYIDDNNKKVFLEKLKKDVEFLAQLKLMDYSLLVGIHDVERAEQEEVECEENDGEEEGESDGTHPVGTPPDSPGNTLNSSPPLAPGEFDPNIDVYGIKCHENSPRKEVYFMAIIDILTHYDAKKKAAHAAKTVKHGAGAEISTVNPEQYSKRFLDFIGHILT
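Controls without substrate or without enzyme flank wells where PI5P4Kalpha converts substrate using 5 microM ATP (final). Incubation lasts 60 minutes at room temperature; ADP formed is read by ADP-Glo luminescence.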
KAT2A inh: inhibitors of human GCN5L2 histone acetyltransferase; Q92830; Potency, µM (series often up to 58.9 µM), without a hit: at the highest dose activity change, negative = inhibition, hits mostly inhibitors; AID 504327; 390,000 compounds, 0.21% hits; GCN5L2 HAT assay, ThioGlo1 CoA-SH fluorescence; further: potency means the concentration at half of the fitted maximal effect; on the % scale 0 is the no-effect control and ±100 the full control effect
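Titration-based screen in which CoA formation is detected via maleimide probe ThioGlo1 (50uM) turning fluorescent on thiol reaction; substrates H3(1-25) 75uM and acetyl-CoA 70uM, GCN5L2 20nM, 20 min incubation at room temperature.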
HP1b chromo inh: HP1-beta chromodomain-methylated histone interaction inhibition; Potency, µM (doses to about 114 µM), for the others: top-dose activity change, negative = inhibition, hits mostly inhibitors; P83916; 390,000 compounds, 0.56% hits; AlphaScreen HP1-beta / biotin-H3K9me3 peptide binding; further: potency means the concentration at half of the fitted maximal effect; nearly all actives have a fitted effect of over 70% in size
Target sequence (P83916 whole entry, looked up): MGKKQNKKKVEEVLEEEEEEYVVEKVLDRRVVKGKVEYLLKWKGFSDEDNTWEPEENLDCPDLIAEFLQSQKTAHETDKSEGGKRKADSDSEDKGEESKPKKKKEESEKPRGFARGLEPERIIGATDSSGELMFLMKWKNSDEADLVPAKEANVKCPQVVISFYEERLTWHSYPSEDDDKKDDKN
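Compound inhibition of the preformed complex between 50 nM HP1-beta and 50 nM biotinylated H3K9me3 peptide was read by AlphaScreen. Buffer was PBS pH 7.4 with 0.01% Tween-20. Incubations ran 30 min at room temperature, with 10 ug/mL donor/acceptor beads.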
PLK1 PBD inh: PLK1 (human) polo-box domain binding inhibition; P53350; 360,000 compounds, 2.8% hits; Potency, µM, without a hit: max response, negative = inhibition, usual class: inhibitors; Plk1 PBD binding of FITC phosphopeptide, fluorescence polarization; further: potency means the concentration at half of the fitted maximal effect; series mostly up to about 57 µM; on the % scale 0 is the no-effect control and ±100 the full control effect; nearly all actives have a fitted effect of over 65% in size
JMJD2A Tudor inh: inhibitors of human JMJD2A Tudor domain | AlphaScreen JMJD2A-Tudor / H3K4me3 peptide binding | O75164 | Potency, µM (titrated, usually from 114 µM), for inactives: at the top dose activity change, negative = inhibition, most hits filed as inhibitors | 390,000 compounds, 4.4% hits; further: potency means the concentration at half of the fitted maximal effect; on the % scale 0 is the no-effect control and ±100 the full control effect; nearly all actives have a fitted effect of over 50% in size
An asterisk follows results filed as active; ? = inconclusive; . = no result shown; ! = a repeat was not active; [ ] = remark or other dose. A selection: hits, their analogues and other compounds. The true share with any hit is near 7%. Unless noted, the call rests on the fitted dose curve; in most records, active means well fitted curve in the direction sought with a large enough effect; inconclusive means small, poorly fitted or top-dose-only effect, or another doubt; inactive means no such curve, though single readings can be large; an effect the other way counts as inactive or inconclusive.

SMILES | BAZ2B inh | PI5P4Ka inh | KAT2A inh | HP1b chromo inh | PLK1 PBD inh | JMJD2A Tudor inh
NS(=O)(=O)c1ccc(O)c(N2C(=O)c3cccc4c(C(=O)O)ccc(c34)C2=O)c1 | -17% | 0 | -2% | 37% | 2% | 10%
CS(=O)(=O)c1ccc(S(=O)CC(=O)OCc2ccccc2)c([N+](=O)[O-])c1 (centres undefined) | -21% | -7 | -3% | 24% | 2.4µM* | -15%
CC(C)(C)c1csc(Sc2ccc([N+](=O)[O-])cn2)n1 | -37% | 13 | -2% | -2% | -6% | -21%
O=C(N/N=C/c1ccncc1)c1cccc(S(=O)(=O)Nc2ccc(Cl)cc2)c1 | 20µM* | -5 | -12% | 54% | -19% | -14%[11.4 µM]
O=C(CN1C(=O)c2ccccc2C1=O)Nc1cc(C(=O)O)cc(C(=O)O)c1 | -9% | 0 | -2% | 49% | 1% | -4%
C=C(C)Cn1c2ccc(NC(=O)NCCc3cccs3)cc2c(=O)n1C | . | -2 | . | . | -26% | .
COc1ccc(-c2ncccc2O)cc1 | -1% | -2 | -8%[0.501 µM] | 13% | -4% | -4%
CC1CCN(C(=S)c2ccc(O)cc2)CC1 | 8%[57.1 µM] | -7 | -8% | -3% | ? | -31%
COc1cccc(NC(=O)CCC(=O)N2Cc3ccccc3Oc3ncccc32)c1 | 8%[57.1 µM] | . | 44% | 32% | . | -13%
C#C[C@]1(O)CC[C@H]2[C@@H]3CCC4=Cc5oncc5C[C@]4(C)[C@H]3CC[C@@]21C | . | 1 | -6% | 34% | 4% | 4%
O=C(CN(c1cccc(Br)c1)S(=O)(=O)c1ccccc1)N1CCc2ccccc2C1 | -1% | . | -11% | 17% | . | -1%
CCn1c(-c2ccc(OC)c(OC)c2)n[nH]c1=S | 0% | 3 | 0% | -3% | -2% | 3.5µM*
Cc1ccc(C2C(/C=C3/SC(=S)NC3=O)=C(c3cccs3)Oc3ccccc32)cc1 (centres undefined) | 25µM* | . | -5%[0.501 µM] | ? | ? | 35µM*
Cc1ccccc1Cn1ccc(NC(=O)c2cc3ncc(Br)cn3n2)n1 | 50µM* | -2 | -6% | 33% | -1% | -11%
O=C(CCCN1C(=O)/C(=C/c2cccs2)SC1=S)NNC(=O)c1ccccc1O | 56µM* | -16 | -2% | 23% | -11% | -18%
COc1ccc(-c2oc3ncn4nc(COc5cccc(C)c5C)nc4c3c2-c2ccc(OC)cc2)cc1 | -34% | . | 2% | 25% | . | -3%
CCCCC(CC)C(=O)Nc1ccc(C)c(O)c1 (centres undefined) | -5% | -3 | -2% | -13% | 30µM* | 50µM*
CN(CCc1ccccn1)S(=O)(=O)c1ccccc1F | ? | . | -3% | 30% | -1% | ?
NC(=O)C1CCN(C2=C(NS(=O)(=O)c3ccc(Cl)cc3)C(=O)c3ccccc3C2=O)CC1 | 35µM* | -4 | -3% | -20% | -13% | ?
COc1ccccc1NC(=O)c1nc[nH]c1C(=O)Nc1ccccc1OC | ? | -3 | -6% | ? | ? | -11%
Fc1ccc(OCCCn2ccnc2)cc1 | ? | 1 | -10% | ? | 4% | 45µM*
N#C/C(=C/c1ccc([N+](=O)[O-])cc1)C(=O)Nc1ccccc1O | ? | 0 | -11% | -4% | -9% | -17%
CC(C)CC(=O)N1CCN(C(=O)c2ccco2)CC1 | 7% | -5 | -1% | 36% | -5% | -2%
Fc1cccc(/C=N/Nc2cc(N3CCOCC3)ncn2)c1 | 7% | -18 | 1% | -9% | -22% | -15%
Cc1ccc(S(=O)(=O)N2CCC[C@H]2C(=O)OCCN2C(=O)c3ccccc3C2=O)cc1 | 3% | -1 | 3% | 31% | -9% | -5%
SMILES | BAZ2B inh | PI5P4Ka inh | KAT2A inh | HP1b chromo inh | PLK1 PBD inh | JMJD2A Tudor inh
CC(C)(C)NC(=O)C(c1ccc(F)cc1)N(CCc1ccccc1)C(=O)c1ccn[nH]1 (centres undefined) | -18% | ? | -6% | -17% | 27µM* | 28µM*
CCOc1ccc(NC(=O)CN(C)C(=O)c2ccc(N3CCCCCC3)c([N+](=O)[O-])c2)cc1OCC | ? | 3 | -13% | -37% | -3% | 50µM*
COc1cc(NC(=S)N2CCN(CCO)CC2)c(OC)cc1Cl | -7% | -7 | 1% | 42% | -7% | -1%
CC1=C(/C=C/C(C)=C\C=C\C(C)=C\C(=O)O)C(C)(C)CCC1 | . | . | 6% | . | . | .
O=C(COC(=O)/C=C/c1ccc(Br)o1)NC1CCCCC1 | ? | -23 | -2% | 8% | -24% | 79µM*
COc1cc(/C=C2/SC(=O)N(Cc3ccccc3)C2=O)ccc1OCc1ccncc1 | -33% | 10 | -16% | 19% | -7% | ?
N=C1S/C(=C\c2ccc(-c3cccc(Cl)c3)o2)C(=O)N1c1nccs1 | -31% | -63* | 36% | -15% | ? | ?
CCOC(=O)CC1C(=O)NCCN1c1nc2ccc(C)cn2c(=O)c1/C=C1\SC(=S)N(CC(C)C)C1=O (centres undefined) | 79µM* | -4 | -4% | -17% | 36% | -26%
CCC(C)Nc1nc(N)c([N+](=O)[O-])c(NCc2ccccc2)n1 (centres undefined) | ? | 1 | -13% | ? | 30µM* | 56µM*
CCOC(=O)[C@]12CCCC=C1N(CCc1ccc(OC)c(OC)c1)C(=O)[C@H](CC(=O)N1CCSCC1)C2 | . | -9 | . | . | -2% | .
CCOC(=O)c1c(C)[nH]c(N=Nc2ccccc2Cl)c1C | 8.9µM* | 7 | -1% | ? | 0% | 16µM*
CCOC(=O)CCCCC(=O)c1[nH]c(=O)[nH]c1C[n+]1ccc(C)cc1 | ? | 4 | -5% | 23% | 2% | -15%
CN1CCN([C@@H](c2ccccc2)c2ccc(Cl)cc2)CC1 | . | . | 2%[21.4 µM] | . | . | .
CCN1CCCc2cc(CN(CCN3CCOCC3)C(=S)Nc3ccc(C)cc3)ccc21 | 13µM* | 8 | -11% | ? | -17% | ?
CCOCC(=O)Nc1nnc(C2CCCCC2)s1 | 7% | -6 | ? | -27% | 27µM* | -15%
O=C(O)/C=C/C(=O)NNC(=O)c1ccc(Cl)cc1Cl | ? | -9 | -3% | 10% | 24µM* | -8%[11.4 µM]
Cc1coc2cc3oc(=O)c(CCC(=O)N4CCC(C(=O)O)(c5ccccc5)CC4)c(C)c3cc12 | -26% | 4 | -10% | 41% | -1% | -7%
C/C(=N\NC(=S)NC1CCCCC1)c1ccc(O)cc1 | ? | 7 | -22% | ? | 17µM* | ?
